In PubChem BioAssay (NCATS):
Records with an inconclusive call do not appear. The source made the active and inactive calls. Calls follow the shape of the dose curve; as a rule, active = well fitted curve in the direction sought with a large enough effect; inconclusive = small, poorly fitted or top-dose-only effect, or another doubt; inactive = no such curve, though single readings can be large; an effect the other way counts as inactive or inconclusive.

Columns and labels:
[1] = Viability qHTS for spleen associated tyrosine kinase inhibitor (SYKi) naive MV4-11 cells (AID 1963823); also: nearly all actives have a fitted effect of over 40% in size
Summary of the method: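 Viability of MV4-11 AML cells lacking prior SYK inhibitor exposure is scored by CellTiter-Glo luminescence following 72 hr compound incubation at 37 C, 5% CO2, seeded at 500 cells per well.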

[2] = Viability qHTS for spleen associated tyrosine kinase inhibitor (SYKi) drug resistant MV4-11 cells (AID 1963824); also: nearly all actives have a fitted effect of over 35% in size
Summary of the method: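 SYK-inhibitor-resistant MV4-11 AML cells were seeded at 500 per well onto compound and cultured 72 hours (37 °C, 5% CO2). CellTiter-Glo was then added, and after 10 min at room temperature, luminescence gave viability.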

[3] = Cellular viability qHTS for adrenocortical cancer (ACC) cell line SW-13 (AID 1963989); settings: SW-13 ACC cells viability, CellTiter-Glo, 48 h; activity (max response): active compounds read low; also: nearly all actives have a fitted effect of over 65% in size;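 as to activity (max response): cells grown in serum-free medium with ITS supplement; % is scaled to controls: 0 for no effect and ±100 for the full control effect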
Summary of the method: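 IC50 and maximal-response values come from four-parameter logistic fits of titration data. SW-13 cells in serum-free medium received compounds (up to 46 uM final) for 48 h before CellTiter-Glo luminescence.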

[4] = Cellular viability qHTS for adrenocortical cancer (ACC) cell line NCI-H295R (AID 1963990); also: nearly all actives have a fitted effect of over 60% in size
Summary of the method: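 Adrenocortical carcinoma cells, suspended at 300 000 cells/mL in serum-free DMEM plus ITS, rested overnight before pin transfer of compound. After two days' incubation, ATP-dependent luminescence was recorded and curve-fitted.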
Potency is read from the fitted curve at half-maximal effect.

Row | Compound | Potency [1] | Potency [2] | activity (max response) [3] | Potency [4] | Potency [3]
1 | CC(=O)O/N=C1\C(=O)N(Cc2cc(Cl)ccc2Cl)c2ccc(Cl)cc21 | 5900 nM (active) | 8330 nM (active) | -2.12% (inactive) | 562 nM (active) | –
2 | O=C1NC(=O)[C@@H](c2c[nH]c3ccccc23)[C@H]1c1cn2c3c(cccc13)CCC2 | 833 nM (active) | 742 nM (active) | – | 355 nM (active) | 398 nM (active)
3 | CN[C@@H]1[C@H](O)[C@H](NC)[C@H]2O[C@@]3(O)C(=O)C[C@@H](C)O[C@H]3O[C@@H]2[C@H]1O | inactive | inactive | 16.5% (inactive) | inactive | –
4 | C=CCNc1c(O)cc2c(O)c1C[C@@H](C)C[C@H](OC)[C@H](O)[C@@H](C)/C=C(/C)[C@H](OC(N)=O)[C@@H](OC)/C=C\C=C(\C)C(=O)N2 | 132 nM (active) | 417 nM (active) | – | 10000 nM (active) | 3160 nM (active)
5 | C=CC(=O)N1CC/C(=C\c2ccc(F)c([N+](=O)[O-])c2)C(=O)/C(=C/c2ccc(F)c([N+](=O)[O-])c2)C1 | 33.2 nM (active) | 33.2 nM (active) | – | 316 nM (active) | 794 nM (active)
